A selection: hits, their analogues and other compounds. The true share with any hit is near 4.6%.
Peg3 promoter = reduces Peg3 promoter-driven luciferase expression in HeLa; HeLa PEG-Prom luciferase reporter, luminescence, overnight; inhibition, % at 20 µM; 360,000 tested, 1.7% active;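 active = inhibition of at least 50% at 20 µM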
Mdm2-MdmX inh = disrupts the human Mdm2-MdmX interaction | SaOS-2 split-luciferase Mdm2/MdmX complementation, luminescence | inhibition, % at 8 µM | 330,000 tested, 3% active | AID 485346;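 active = inhibition of at least 50% at 8 µM in the primary screen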
KKLEB cytotox = reduces viability of KKLEB cystic fibrosis airway cells | KKLEB CF airway cells viability, ATPlite luminescence, overnight; stronger effect = lower value; cells stimulated with P. aeruginosa culture filtrate | activity change (cytotoxicity), % at 5 µM | 360,000 tested, 0.36% active | AID 602141;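 active = corrected activity change at or below -50% at 5 µM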
HIF-2a block = blocks HIF-2a reporter activity | 786-0 RCC cells HIF-2a reporter, luciferase luminescence, overnight | inhibition, % at 18.8 µM | 360,000 tested, 0.72% active | AID 624352;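 active = inhibition of the luminescence signal of 40% or more relative to plate controls, in a single-dose primary screen at 18.75 µM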
ABHD5-PLIN5 inh = inhibitors of human ABHD5-perilipin-5 interaction | Q00G26+Q8WTS1 | 360,000 tested, 0.78% active | inhibition, % at 4 µM | Split G. princeps luciferase complementation, luminescence, 4 h;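 active = inhibition above the mean inhibition across every tested compound plus 3 SD, cut at about 22% in these data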;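 note: 0% = DMSO only wells and the 100% control is not disclosed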
Target sequence (Q00G26 whole entry, looked up): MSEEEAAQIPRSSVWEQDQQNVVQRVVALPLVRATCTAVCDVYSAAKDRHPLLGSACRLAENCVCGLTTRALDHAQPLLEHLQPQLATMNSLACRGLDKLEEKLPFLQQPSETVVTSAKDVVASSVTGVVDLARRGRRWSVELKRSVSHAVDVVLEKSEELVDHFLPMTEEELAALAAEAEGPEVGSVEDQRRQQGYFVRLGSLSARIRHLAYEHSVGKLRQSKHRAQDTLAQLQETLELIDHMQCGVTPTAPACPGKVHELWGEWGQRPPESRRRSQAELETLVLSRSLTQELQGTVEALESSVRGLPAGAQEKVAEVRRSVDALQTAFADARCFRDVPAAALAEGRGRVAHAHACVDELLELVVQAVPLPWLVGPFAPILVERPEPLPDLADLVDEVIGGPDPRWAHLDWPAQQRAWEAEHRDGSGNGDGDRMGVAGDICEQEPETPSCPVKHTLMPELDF
Target sequence (Q8WTS1 whole entry, looked up): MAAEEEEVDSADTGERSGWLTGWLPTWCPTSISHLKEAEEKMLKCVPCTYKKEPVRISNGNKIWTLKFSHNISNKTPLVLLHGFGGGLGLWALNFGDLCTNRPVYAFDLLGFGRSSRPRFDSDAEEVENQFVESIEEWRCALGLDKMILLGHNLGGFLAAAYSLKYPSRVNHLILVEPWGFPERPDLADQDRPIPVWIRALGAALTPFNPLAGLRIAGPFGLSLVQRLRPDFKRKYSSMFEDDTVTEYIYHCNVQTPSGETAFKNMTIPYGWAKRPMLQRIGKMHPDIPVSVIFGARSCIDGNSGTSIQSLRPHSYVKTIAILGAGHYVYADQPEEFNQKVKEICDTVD
CF NFkB inh = blocks PAF-induced NF-kB reporter in cystic fibrosis cells | AID 588850 | 360,000 tested, 0.86% active | KKLEB NF-kB-GFP reporter, GFP fluorescence overnight | inhibition, % at 5 µM;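 active = at least 50% inhibition at 5 µM, scaled per plate between neutral and stimulator controls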;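 note: PAF is a Pseudomonas aeruginosa culture filtrate used as stimulus; plate controls were PAF-stimulated DMSO wells for no effect and unstimulated DMSO wells for full effect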
HIF-2a conf = HIF-2a inhibition, single concentration confirmation. 786-0 RCC cells, HIF-2a luciferase reporter luminescence, overnight. shares compounds with HIF-2a block. inhibition, % at 18.8 µM. AID 651580. 1,800 tested, 56% active;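 active = mean inhibition across four replicates of at least 40 percent at the single tested concentration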
HIF-1a counter = inhibits HIF-1a reporter, a counter-screen for HIF-2a inhibitors; inhibition, % at 18.8 µM; AID 651589; MiaPaCa-2 HIF-1a luciferase reporter, desferoxamine, overnight; 1,800 tested, 72% active; shares compounds with HIF-2a block;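 active = mean inhibition of the reporter signal across four replicates at the single tested dose of 50% or more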
Active calls of the source: *; · = no result shown.

SMILES | Peg3 promoter | Mdm2-MdmX inh | KKLEB cytotox | HIF-2a block | ABHD5-PLIN5 inh | CF NFkB inh | HIF-2a conf | HIF-1a counter
Cc1ccc(NC(=O)COc2cccc(-n3cnnn3)c2)cc1S(=O)(=O)N1CCOCC1 | 3 | -9 | 0 | 12 | 3 | -40 | · | ·
O=C(c1cc(C2CC2)nc2ccc(Br)cc12)N1N=C(C(F)F)CC1(O)C(F)F (stereo not drawn) | 60* | 20 | -14 | 57* | -5 | 13 | 35 | 65*
COc1ccc(N(CC(=O)Nc2ccccc2C(F)(F)F)C2=NC3CS(=O)(=O)CC3S2)cc1 (stereo not drawn) | 5 | -2 | -6 | 7 | -6 | 29 | · | ·
CN1CCCC(OC(=O)c2ccccc2F)C1 (stereo not drawn) | 15 | 9 | 2 | 15 | -30 | -23 | · | ·
CN(C)c1nc(C=C(C#N)C#N)c(Cl)n1-c1ccc(F)cc1 | 110* | · | -96* | 91* | 2 | 86* | 92* | 92*
COc1ccc(Nc2nc3cc(-c4ccccc4C)sc3c(=O)n2C)cc1OC | -77 | · | -13 | -82 | -9 | 10 | · | ·
CCOc1ccc(C(=O)COC(=O)Cn2cnc3c2c(=O)n(C)c(=O)n3C)cc1 | 4 | 9 | -8 | 6 | -5 | 19 | · | ·
CC[n+]1ccc(/C=C2\Sc3ccccc3N2CCCS(=O)(=O)[O-])c2ccccc21 | 8 | 5 | 17 | 6 | 2 | -8 | · | ·
Oc1ccc(Br)cc1Cn1nnc2ccccc21 | 22 | 4 | -9 | 19 | 2 | 49 | · | ·
COc1cc(OC)cc(-c2cc3nc(C)c(CCC(=O)O)c(C)n3n2)c1 | 32 | · | -7 | 82* | 1 | 1 | 90* | 86*
CC(C)(CCc1ccccn1)C(=O)CCCc1ccccn1 | 6 | · | 10 | -3 | 2 | -11 | · | ·
O=[N+]([O-])c1ccc(S(=O)(=O)NN=CCCc2ccccc2)cc1 | 13 | · | 3 | -4 | -2 | -25 | · | ·
COc1ccccc1OCCNC(=O)C1CC(=O)N(c2cccc(SC)c2)C1 (stereo not drawn) | 13 | -2 | 2 | -8 | 8 | 2 | · | ·
O=C(c1ccc(-c2ccc([N+](=O)[O-])cc2)o1)N1CCCCC1 | -196 | -94 | 3 | -218 | 9 | -6 | · | ·
COc1ccc(C(=Cc2cc(OC)c(OC)cc2[N+](=O)[O-])C(=O)O)cc1 | 6 | · | 27 | 13 | -9 | 3 | · | ·
O=C(NC1CCC(O)CC1)c1cccnc1Sc1ccccc1Cl (stereo not drawn) | -5 | 17 | 4 | 1 | 8 | 17 | · | ·
CC1CC(C)C(=NNC(N)=O)C(C(O)CC2CCC(=O)NC2=O)C1 (stereo not drawn) | 37 | · | -6 | 49* | -1 | 54* | 19 | 41
C#Cc1ccc(NC(=O)C2(C)CCN2C(=O)C2(c3ccccc3)CCCC2)cc1 (stereo not drawn) | 19 | · | 1 | 16 | -6 | 18 | · | ·
CC[C@@H]1C/C=C\Cc2ccccc2[C@H](C(=O)C[C@@H](O)CC(C)=O)OC1=O | 10 | 6 | -10 | 20 | -4 | 32 | · | ·
CCOc1ccc(OCc2ccc(C(=O)O)o2)cc1 | 45 | -63 | -5 | 42* | 5 | 8 | 27 | -22
CC(=O)c1sc(NC(=O)C2CC(=O)N(Cc3ccccc3)C2)nc1-c1ccccc1 (stereo not drawn) | 4 | 15 | -13 | 41* | -7 | -3 | 9 | 29
CO[C@H]1CN(C)C(=O)c2cc(NC(=O)C3CCOCC3)ccc2OC[C@H](C)N(Cc2nccs2)C[C@H]1C | · | · | · | 4 | -3 | · | · | ·
Cn1cc(C(=O)Nc2ccc(C#N)cc2)c2ccccc2c1=O | 15 | 25 | -18 | 10 | 1 | -19 | · | ·
CC(C)(C)c1cc(/C=N/O)cc(C(C)(C)C)c1O | 8 | 11 | 1 | 43* | -7 | 38 | 26 | 49
CCN(CC(=O)Nc1ccc(NC(C)=O)cc1)C(=O)/C=C/c1ccc(S(=O)(=O)N2CCCCCC2)cc1 | 44 | 17 | -16 | 42* | -5 | 16 | 16 | 28
SMILES | Peg3 promoter | Mdm2-MdmX inh | KKLEB cytotox | HIF-2a block | ABHD5-PLIN5 inh | CF NFkB inh | HIF-2a conf | HIF-1a counter
O=C(COC(=O)CCCOc1ccc(Cl)cc1Cl)NCc1ccc(F)cc1 | 7 | -15 | 0 | 52* | -3 | 4 | 46* | 41
Cc1ccc(C(=O)N2CCC(C(=O)c3ccc(F)cc3)CC2)cc1 | 20 | · | -15 | 6 | 0 | 33 | · | ·
COc1ccc(C(=O)/C=C/C(=O)N(CC(=O)NC2CCCCC2)Cc2ccccc2)c(O)c1 | 109* | · | -34 | 71* | 9 | 71* | 98* | 103*
CCN1CCN(C(=S)c2ccc(-c3ccccc3)cc2)CC1 | 22 | -11 | 6 | 80* | 2 | -10 | 95* | 78*
Cn1c(=O)[nH]c(=O)c2[nH]c(N(Cc3ccccc3)Cc3ccccc3)nc21 | 24 | 43 | 1 | 41* | 8 | -3 | 11 | -7
O=C(Nc1ccc2nc3n(c(=O)c2c1)CCCCC3)C(=O)N1CCN(c2ccccc2F)CC1 | -4 | -8 | 4 | -12 | 10 | -1 | · | ·
N#Cc1c(NC(=O)CSc2ncn[nH]2)sc2c1CCCC2 | 14 | 34 | 11 | 90* | 5 | 18 | 94* | 71*
COc1ccc(CCNCC(C)c2ccccc2)cc1 (stereo not drawn) | -9 | -2 | -6 | 9 | 8 | 5 | · | ·
CN(C)C(=O)NC1c2ccccc2-c2ccccc21 | 1 | 0 | -6 | 8 | -4 | 1 | · | ·
C[C@H](CO)N1C[C@H](C)[C@@H](CN(C)C(=O)Cc2ccccc2)OCCCC[C@H](C)Oc2ccc(NC(=O)NC3CCCCC3)cc2C1=O | -12 | · | 2 | 0 | -5 | 7 | · | ·
CCOC(=O)Cc1csc(N/N=C/c2ccccc2)n1 | -129 | -12 | 7 | 41* | -4 | -18 | 38 | 6
NS(=O)(=O)c1ccc(N/N=C/c2ccccc2C(=O)O)c([N+](=O)[O-])c1 | 16 | 9 | 8 | 11 | 5 | -12 | · | ·
O=C(CCCOc1ccc(Cl)cc1Cl)NCCc1ccccn1 | 33 | 24 | -4 | 59* | 5 | 3 | 57* | 80*
CCOc1cc(/C=N/NC(N)=O)cc(Br)c1OCC(=O)Nc1ccccc1C | 42 | 13 | -13 | 40* | 8 | -10 | 15 | 66*
CN(C(=O)CSc1nnc(-c2c[nH]c3ccccc23)n1C1CC1)C1CCS(=O)(=O)C1 (stereo not drawn) | 11 | -23 | 10 | 12 | 0 | -13 | · | ·
